# Reference: the supplement of paper PMC8728848
# This is one part of a sample in which the strongest signals are shown more often than they occur.
# B1: CALR truncated at D342 (Homo sapiens) (protein)
# chain: EPAVYFKEQFLDGDGWTSRWIESKHKSDFGKFVLSSGKFYGDEEKDKGLQTSQDARFYALSASFEPFSNKGQTLVVQFTVKHEQNIDCGGGYVKLFPNSLDQTDMHGDSEYNIMFGPDICGPGTKKVHVIFNYKGKNVLINKDIRCKDDEFTHLYTLIVRPDNTYEVKIDNSQVESGSLEDDWDFLPPKKIKDPDASKPEDWDERAKIDDPTDSKPEDWDKPEHIPDPDAKKPEDWDEEMDGEWEPPVIQNPEYKGEWKPRQIDNPDYKGTWIHPEIDNPEYSPDPSIYAYDNFGVLGLDLWQVKSGTIFDNFLITNDEAYAEEFGNETWGVTKAAEKQMKD
# B2: Mincle (Bos taurus) (protein)
# chain: MNSSTSPASQTERRCFSFQLFSWAIAGTSILLLSACFITRCVVTYSIFQLCDEKKFQPPGDSMELSCYNDGSGSVKNCCPLKWFHFQSSCYLFSPDTMSWRASLKNCSSMGAHLVVINTQEEQEFLYYTKPRKKEFYIGLTDQVTEGQWQWVDGTPFTKSLSFWDAGEPNNLVIVEDCATIRDSSNPRQNWNDVPCFFNMFRVCEMPERKI
# How the values were obtained:
# Assay in all cases: glycan array binding signal (z-score within array); higher = stronger binding
# Settings in all cases: glycan notation: IUPAC condensed, linker removed
# GlcA(b1-6)Gal = target: GlcA(b1-6)Gal
# How it was run: (§1)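 From the Consortium for Functional Glycomics database, 3228 arrays were curated, keeping only those whose protein sequence was available. Binding is given as a within-array Z-score averaged across arrays sharing a protein sequence and across linkers. Negative Z-scores can be read as non-binding.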
# [1] = target: GlcNAc(a1-3)Gal(b1-4)GlcNAc
# How it was run: as §1
# [2] = target: GlcNAc(a1-4)Gal(b1-4)GlcNAc(b1-3)Gal(b1-4)[Fuc(a1-3)]GlcNAc(b1-3)Gal(b1-4)[Fuc(a1-3)]GlcNAc
# How it was run: as §1
# [3] = target: GlcNAc(b1-2)Gal(b1-3)GalNAc
# How it was run: as §1
# [4] = target: GlcNAc(b1-2)[GlcNAc(b1-6)]Man(a1-6)[GlcNAc(b1-2)Man(a1-3)][GlcNAc(b1-4)]Man(b1-4)GlcNAc(b1-4)GlcNAc
# How it was run: as §1
# [5] = target: Man(a1-2)Man(a1-2)Man(a1-3)Man
# How it was run: as §1
# [6] = target: Man(a1-2)Man(a1-6)[Man(a1-3)]Man(a1-6)[Man(a1-2)Man(a1-2)Man(a1-3)]Man
# How it was run: as §1
# [7] = target: Man(a1-3)[Man(a1-6)]Man(a1-6)[Man(a1-3)]Man
# How it was run: as §1
# Man(a1-6)Man = target: Man(a1-6)Man
# How it was run: as §1
# [8] = target: Neu5Ac(a2-6)Gal(b1-4)GlcNAc(b1-2)Man(a1-3)[GlcNAc(b1-2)Man(a1-6)]Man(b1-4)GlcNAc(b1-4)GlcNAc
# How it was run: as §1
# [9] = target: Neu5Ac(a2-6)Gal(b1-4)GlcNAc(b1-2)Man(a1-6)[Gal(b1-4)GlcNAc(b1-2)Man(a1-3)]Man(b1-4)GlcNAc(b1-4)GlcNAc
# How it was run: as §1
# [10] = target: Neu5Ac(a2-6)Gal(b1-4)GlcNAc(b1-2)Man(a1-6)[GlcNAc(b1-2)Man(a1-3)]Man(b1-4)GlcNAc(b1-4)GlcNAc
# How it was run: as §1
# [11] = target: Neu5Ac(a2-6)Gal(b1-4)GlcNAc(b1-3)Gal(b1-4)[Fuc(a1-3)]GlcNAc(b1-3)Gal(b1-4)[Fuc(a1-3)]GlcNAc
# How it was run: as §1
# Neu5Ac(a2-6)GalNAc = target: Neu5Ac(a2-6)GalNAc
# How it was run: as §1
# [12] = target: Neu5Ac(a2-6)GlcNAc(b1-4)GlcNAc(b1-4)GlcNAc
# How it was run: as §1
# [13] = target: Neu5Ac(a2-8)Neu5Ac(a2-8)Neu5Ac(a2-3)[GalNAc(b1-4)]Gal(b1-4)Glc
# How it was run: as §1
# Fuc(a1-2)Gal = target: Fuc(a1-2)Gal
# How it was run: as §1
# [14] = target: Fuc(a1-2)Gal(b1-4)GlcNAc(b1-2)Man(a1-3)[Fuc(a1-2)Gal(b1-4)GlcNAc(b1-2)Man(a1-6)]Man(b1-4)GlcNAc(b1-4)GlcNAc
# How it was run: as §1
# [15] = target: Fuc(a1-2)Gal(b1-4)GlcNAc(b1-6)GalNAc
# How it was run: as §1
# [16] = target: Fuc(a1-2)Gal(b1-4)[Fuc(a1-3)]GlcNAc(b1-3)[Neu5Ac(a2-6)Gal(b1-4)GlcNAc(b1-6)]Gal(b1-4)Glc
# How it was run: as §1
# Fuc(a1-2)[Gal(a1-3)]Gal = target: Fuc(a1-2)[Gal(a1-3)]Gal
# How it was run: as §1
# [17] = target: Fuc(a1-2)[Gal(a1-3)]Gal(b1-4)GlcNAc(b1-2)Man(a1-3)[Fuc(a1-2)[Gal(a1-3)]Gal(b1-4)GlcNAc(b1-2)Man(a1-6)]Man(b1-4)GlcNAc(b1-4)[Fuc(a1-6)]GlcNAc
# How it was run: as §1
# [18] = target: Fuc(a1-2)[GalNAc(a1-3)]Gal(b1-3)GalNAc(b1-3)Gal(a1-4)Gal(b1-4)Glc
# How it was run: as §1
# [19] = target: Fuc(a1-2)[GalNAc(a1-3)]Gal(b1-3)GlcNAc(b1-2)Man(a1-3)[Fuc(a1-2)[GalNAc(a1-3)]Gal(b1-3)GlcNAc(b1-2)Man(a1-6)]Man(b1-4)GlcNAc(b1-4)[Fuc(a1-6)]GlcNAc
# How it was run: as §1
# [20] = target: Fuc(a1-2)[GalNAc(a1-3)]Gal(b1-4)GlcNAc(b1-2)Man(a1-3)[Fuc(a1-2)[GalNAc(a1-3)]Gal(b1-4)GlcNAc(b1-2)Man(a1-6)]Man(b1-4)GlcNAc(b1-4)GlcNAc
# How it was run: as §1
# [21] = target: Fuc(a1-3)[Gal(b1-4)]Glc6S
# How it was run: as §1
# [22] = target: Fuc(a1-3)[Gal3S(b1-4)]GlcNAc6S
# How it was run: as §1
# [23] = target: Gal(a1-3)Gal(b1-3)GlcNAc(b1-3)GalNAc
# How it was run: as §1
# [24] = target: Gal(a1-3)Gal(b1-3)[Fuc(a1-4)]GlcNAc(b1-2)Man(a1-3)[Gal(a1-3)Gal(b1-3)[Fuc(a1-4)]GlcNAc(b1-2)Man(a1-6)]Man(b1-4)GlcNAc(b1-4)GlcNAc
# How it was run: as §1
# Gal(a1-3)Gal(b1-4)Glc = target: Gal(a1-3)Gal(b1-4)Glc
# How it was run: as §1
# [25] = target: Gal(a1-3)Gal(b1-4)GlcNAc(b1-3)GalNAc
# How it was run: as §1
# [26] = target: Gal(a1-3)Gal(b1-4)[Fuc(a1-3)]GlcNAc
# How it was run: as §1
# Gal(a1-4)Gal(b1-4)Glc = target: Gal(a1-4)Gal(b1-4)Glc
# How it was run: as §1
# [27] = target: Gal(a1-4)Gal(b1-4)GlcNAc(b1-2)Man(a1-3)[Gal(a1-4)Gal(b1-4)GlcNAc(b1-2)Man(a1-6)]Man(b1-4)GlcNAc(b1-4)GlcNAc
# How it was run: as §1
# [28] = target: Gal(a1-4)Gal(b1-4)GlcNAc(b1-3)Gal(b1-4)Glc
# How it was run: as §1
# Gal(b1-3)Gal(b1-4)GlcNAc = target: Gal(b1-3)Gal(b1-4)GlcNAc
# How it was run: as §1
# Gal(b1-3)GalNAc = target: Gal(b1-3)GalNAc
# How it was run: as §1
# [29] = target: Gal(b1-3)GlcNAc(b1-3)Gal(b1-4)GlcNAc(b1-2)Man(a1-3)[Gal(b1-3)GlcNAc(b1-3)Gal(b1-4)GlcNAc(b1-2)Man(a1-6)]Man(b1-4)GlcNAc(b1-4)GlcNAc
# How it was run: as §1
# Gal(b1-3)GlcNAc6S = target: Gal(b1-3)GlcNAc6S
# How it was run: as §1
# [30] = target: Gal(b1-3)[Fuc(a1-4)]GlcNAc(b1-2)Man
# How it was run: as §1
# Gal(b1-4)Glc6S = target: Gal(b1-4)Glc6S
# How it was run: as §1
# Gal(b1-4)GlcNAc = target: Gal(b1-4)GlcNAc
# How it was run: as §1
# [31] = target: Gal(b1-4)GlcNAc(b1-2)[Gal(b1-4)GlcNAc(b1-6)]Man(a1-6)[Gal(b1-4)GlcNAc(b1-2)Man(a1-3)]Man(b1-4)GlcNAc(b1-4)GlcNAc
# How it was run: as §1
# [32] = target: Gal(b1-4)GlcNAc(b1-3)Gal(b1-4)GlcNAc(b1-2)Man(a1-3)[Gal(b1-4)GlcNAc(b1-3)Gal(b1-4)GlcNAc(b1-2)Man(a1-6)]Man(b1-4)GlcNAc(b1-4)[Fuc(a1-6)]GlcNAc
# How it was run: as §1
# [33] = target: Gal(b1-4)GlcNAc(b1-3)Gal(b1-4)GlcNAc(b1-3)Gal(b1-4)GlcNAc(b1-3)Gal(b1-4)GlcNAc(b1-3)Gal(b1-4)GlcNAc(b1-3)Gal(b1-4)GlcNAc(b1-2)Man(a1-3)[Gal(b1-4)GlcNAc(b1-3)Gal(b1-4)GlcNAc(b1-3)Gal(b1-4)GlcNAc(b1-3)Gal(b1-4)GlcNAc(b1-3)Gal(b1-4)GlcNAc(b1-3)Gal(b1-4)GlcNAc(b1-2)Man(a1-6)]Man(b1-4)GlcNAc(b1-4)GlcNAc
# How it was run: as §1
# [34] = target: Gal(b1-4)GlcNAc(b1-3)[Gal(b1-4)GlcNAc(b1-6)]Gal(b1-4)GlcNAc
# How it was run: as §1
binder,measurement,setting,value
B1,glycan array binding signal (z-score),GlcA(b1-6)Gal,1.96
same,glycan array binding signal (z-score),[1],-0.73
same,glycan array binding signal (z-score),[2],2.68
same,glycan array binding signal (z-score),[3],-0.975
same,glycan array binding signal (z-score),[4],-0.104
same,glycan array binding signal (z-score),[5],-0.176
same,glycan array binding signal (z-score),[6],3.6
same,glycan array binding signal (z-score),[7],-0.102
same,glycan array binding signal (z-score),Man(a1-6)Man,0.051
same,glycan array binding signal (z-score),[8],-0.321
same,glycan array binding signal (z-score),[9],3.22
same,glycan array binding signal (z-score),[10],-1.48
same,glycan array binding signal (z-score),[11],0.139
same,glycan array binding signal (z-score),Neu5Ac(a2-6)GalNAc,-0.893
same,glycan array binding signal (z-score),[12],0.867
same,glycan array binding signal (z-score),[13],-0.341
B2,glycan array binding signal (z-score),Fuc(a1-2)Gal,3.49
same,glycan array binding signal (z-score),[14],1.4
same,glycan array binding signal (z-score),[15],-0.168
same,glycan array binding signal (z-score),[16],-0.411
same,glycan array binding signal (z-score),Fuc(a1-2)[Gal(a1-3)]Gal,-0.737
same,glycan array binding signal (z-score),[17],-0.601
same,glycan array binding signal (z-score),[18],-0.374
same,glycan array binding signal (z-score),[19],0.364
same,glycan array binding signal (z-score),[20],0.419
same,glycan array binding signal (z-score),[21],-0.342
same,glycan array binding signal (z-score),[22],-0.116
same,glycan array binding signal (z-score),[23],0.019
same,glycan array binding signal (z-score),[24],1.26
same,glycan array binding signal (z-score),Gal(a1-3)Gal(b1-4)Glc,0.058
same,glycan array binding signal (z-score),[25],-0.713
same,glycan array binding signal (z-score),[26],-0.559
same,glycan array binding signal (z-score),Gal(a1-4)Gal(b1-4)Glc,-0.565
same,glycan array binding signal (z-score),[27],0.919
same,glycan array binding signal (z-score),[28],-0.763
same,glycan array binding signal (z-score),Gal(b1-3)Gal(b1-4)GlcNAc,-0.462
same,glycan array binding signal (z-score),Gal(b1-3)GalNAc,-0.37
same,glycan array binding signal (z-score),[29],0.271
same,glycan array binding signal (z-score),Gal(b1-3)GlcNAc6S,-0.773
same,glycan array binding signal (z-score),[30],1.34
same,glycan array binding signal (z-score),Gal(b1-4)Glc6S,0.6
same,glycan array binding signal (z-score),Gal(b1-4)GlcNAc,-0.249
same,glycan array binding signal (z-score),[31],-0.55
same,glycan array binding signal (z-score),[32],1.11
same,glycan array binding signal (z-score),[33],0.667
same,glycan array binding signal (z-score),[34],-1.01
